Bioassay records: PubChem BioAssay, National Center for Advancing Translational Sciences (NCATS)
The full list was thinned out, with hits kept by preference.
Shiga inhibitor: Shiga toxin inhibition; Vero cells, Shiga toxin protein synthesis inhibition reporter; inhibition, % at 38.7 µM; 290,000 tested, 9.2% active; AID 2315; in the data active means inhibition mostly above about 28%, no sharp cut-off; inactive means mostly below about 43%
CHX counter: affects cycloheximide protein synthesis inhibition readout, counter-screen | cell reporter, cycloheximide protein synthesis inhibition counterscreen | max response, % | 300,000 tested, 12% active; in the data active means max response mostly above about 13%, no sharp cut-off; inactive means mostly below about 14%; further: read at 38.3 µM for the half of the compounds with a filed dose
TbPYK inhibitor: T. brucei pyruvate kinase inhibition; Q57TT1; TbPYK enzyme, Kinase-Glo Plus ATP luminescence, 45 min; Potency, µM (highest dose often 76.8 µM), hits mostly inhibitors; 410,000 tested, 0.12% active; AID 624173; further: nearly all actives have a fitted effect of over 50% in size
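In this concentration-response screen, enzyme-free wells defined baseline while DMSO plates tracked drift. Each reaction combined TbPYK, substrate, compound and 130 uM ADP for 45 min at room temperature. Kinase-Glo Plus luminescence gave the signal.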
Giardia FBPA inh: blocks Giardia fructose-bisphosphate aldolase activity. A8B2U2. purified Giardia FBPA. Potency, µM (titrated, usually from 59.6 µM), usual class: inhibitors. 290,000 tested, 0.71% active. AID 2451; further: nearly all actives have a fitted effect of over 55% in size
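Giardia FBPA (40 nM reagent) was preincubated 10 min at RT with compound (up to 57.5 uM final), then substrate plus GAPDH/TPI/NAD/arsenate coupling system with diaphorase/resazurin was added; resorufin fluorescence (525/598 nm) was read after 20 min.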
LmPK inh: LmPK (Leishmania mexicana) enzyme inhibition. Q27686. purified LmPK, Kinase-Glo ATP luminescence, 1 h. Potency, µM (series often up to 57.5 µM), most hits filed as inhibitors. 290,000 tested, 0.37% active
Target sequence (Q27686 whole entry, looked up): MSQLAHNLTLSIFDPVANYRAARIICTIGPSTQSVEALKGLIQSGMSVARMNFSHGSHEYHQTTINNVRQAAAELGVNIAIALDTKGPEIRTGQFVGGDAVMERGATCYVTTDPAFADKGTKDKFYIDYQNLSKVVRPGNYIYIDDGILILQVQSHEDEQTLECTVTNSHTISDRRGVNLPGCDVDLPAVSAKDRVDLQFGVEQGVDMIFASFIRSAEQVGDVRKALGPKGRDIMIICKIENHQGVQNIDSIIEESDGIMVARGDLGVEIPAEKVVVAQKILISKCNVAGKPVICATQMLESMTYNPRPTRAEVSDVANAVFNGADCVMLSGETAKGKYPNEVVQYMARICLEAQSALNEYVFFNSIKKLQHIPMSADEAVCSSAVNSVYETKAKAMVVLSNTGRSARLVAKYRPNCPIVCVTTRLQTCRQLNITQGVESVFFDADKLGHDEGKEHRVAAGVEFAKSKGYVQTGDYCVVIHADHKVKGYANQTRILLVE
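qHTS format; LmPK 0.1 nM; substrates PEP 0.5 mM and ADP 0.1 mM. One-hour room-temperature incubation, then coupled luciferase luminescence; 0.5 nM enzyme wells mark activation.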
RE007 growth inh: less growth of the S. pombe RE007 Vpr strain | Potency, µM (doses to about 92.2 µM), hits mostly inhibitors | 360,000 tested, 0.21% active | S. pombe RE007 Vpr strain, BacTiter-Glo ATP luminescence, 24 h | AID 651644; active means well fitted falling curve with a large enough effect; inconclusive means small, poorly fitted or top-dose-only effect; inactive means no such curve, though single readings can be large or run the other way; further: nearly all actives have a fitted effect of over 50% in size
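Fission yeast RE007 carrying one integrated HIV-1 vpr copy, seeded at OD 0.01 in PMG+AL medium with 23 nL pinned compound. Grown 24 h at 30 degrees; viability read by BacTiter-Glo luminescence after 5 min.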
Numbers stand for hits; [ ] = another dose, or the depositor's remark. Unless noted, the call rests on the fitted dose curve; in most records, active means well fitted curve in the direction sought with a large enough effect; inconclusive means small, poorly fitted or top-dose-only effect, or another doubt; inactive means no such curve, though single readings can be large; an effect the other way counts as inactive or inconclusive.

For Cc1oc(-c2ccc(C(=O)Nc3cccc(C(F)(F)F)c3)cc2)nc1CSc1ccccc1 the results were TbPYK inhibitor inactive.
COc1ccc(C(=O)Nc2cnc3sc(C)nn3c2=O)cc1 was read as Shiga inhibitor 46.2, CHX counter 24.0, TbPYK inhibitor inactive, Giardia FBPA inh inactive, LmPK inh inactive and RE007 growth inh inactive.
Screening Cc1cc(C)n2cnnc2n1 returned Shiga inhibitor inactive, CHX counter inactive, TbPYK inhibitor inactive, Giardia FBPA inh inactive, LmPK inh inactive and RE007 growth inh inactive.
`CCN(CC)CCCNc1nc(-n2nc(C)cc2C)nc2sc3c(c12)CC(C)(C)OC3` gave Shiga inhibitor inactive, CHX counter 13, TbPYK inhibitor inactive, Giardia FBPA inh inactive, LmPK inh inactive and RE007 growth inh inactive.
`Cc1ccc(-c2noc(-c3ccccc3NC(=O)C3CC(=O)N(c4cccc(C)c4)C3)n2)cc1` (configuration not stated) gave TbPYK inhibitor inactive.
For CCCn1cc(S(=O)(=O)c2cccc(Cl)c2)c(=O)c2cc(F)c(N3CCCC3)cc21 the results were TbPYK inhibitor inactive.
`O=c1/c(=C/c2ccc(O)c([N+](=O)[O-])c2)sc2nc3ccccc3n12` gave Shiga inhibitor 94, CHX counter 33, TbPYK inhibitor inactive, Giardia FBPA inh inactive, LmPK inh inactive and RE007 growth inh inactive.
`CSCCC(NC(=O)c1ccco1)c1nc2ccccc2[nH]1` (configuration not stated) gave Shiga inhibitor inactive, CHX counter inactive, TbPYK inhibitor inactive, LmPK inh inactive and RE007 growth inh inactive.
CC1C(=O)NN=C1C(=O)N/N=C\c1ccc(O)cc1O (configuration not stated) was read as Shiga inhibitor inactive, CHX counter 24.0, TbPYK inhibitor inactive, Giardia FBPA inh inactive, LmPK inh inconclusive and RE007 growth inh inactive.
`C=CCOc1c(Br)cc(/C=N/Nc2ccc(C(=O)O)cc2)cc1OCC` gave Shiga inhibitor active, CHX counter 79, TbPYK inhibitor inactive, Giardia FBPA inh inactive, LmPK inh inactive and RE007 growth inh inactive.
For COC(=O)N/N=C/c1ccc(Oc2ccccc2)cc1 the results were Shiga inhibitor 92, CHX counter 46, TbPYK inhibitor inactive, Giardia FBPA inh inactive, LmPK inh inactive and RE007 growth inh inactive.
`COc1ccc(NC(=O)Cn2c(=O)n(Cc3ccccc3)c(=O)c3oc4ccccc4c32)cc1Cl` gave TbPYK inhibitor inactive.
CCc1ccc(CNC(=O)Cc2ccc(NC(=O)C3=C(C)OCCS3)cc2)cc1 was read as Shiga inhibitor 57, CHX counter 36, TbPYK inhibitor inactive, Giardia FBPA inh inactive, LmPK inh inactive and RE007 growth inh inactive.
`CC(C)(C)c1ccc(C(=O)Nc2onc3c2CCCC3)cc1` gave TbPYK inhibitor inactive.
COc1ccc(-n2c(SC3CCOC3=O)nc3ccccc3c2=O)cc1OC (configuration not stated) was read as Shiga inhibitor inactive, CHX counter 38, TbPYK inhibitor inactive, Giardia FBPA inh inactive, LmPK inh inactive and RE007 growth inh inactive.
For Cc1nnc(-c2ccc(Oc3ccc(Cl)cc3)c([N+](=O)[O-])c2)o1 the results were Shiga inhibitor inactive, CHX counter inactive, TbPYK inhibitor inactive, Giardia FBPA inh inactive, LmPK inh inactive and RE007 growth inh inactive.
`CCS(=O)(=O)Nc1cc(-c2nc3cccnc3s2)ccc1C` gave Shiga inhibitor 87.2, CHX counter 65.9, TbPYK inhibitor inactive, Giardia FBPA inh inactive, LmPK inh inactive and RE007 growth inh inactive.
`Cc1c(C(=O)Nc2nccs2)oc2ccc(F)cc12` gave TbPYK inhibitor inactive and RE007 growth inh inactive.
Screening CCN(CC)S(=O)(=O)c1ccc(N2CCCCC2)c(NC(=O)c2ccncc2)c1 returned Shiga inhibitor 35, CHX counter inactive, TbPYK inhibitor inactive, Giardia FBPA inh inactive, LmPK inh inactive and RE007 growth inh inactive.
For CCOC(=O)/C=C/COc1ccccc1[N+](=O)[O-] the results were Shiga inhibitor 102, CHX counter 47, TbPYK inhibitor inactive, Giardia FBPA inh inactive, LmPK inh inactive and RE007 growth inh inactive.
Screening O=C(NCCSc1ccccc1)c1ccccc1Cl returned Shiga inhibitor 97, CHX counter 64, TbPYK inhibitor inactive, Giardia FBPA inh inactive, LmPK inh inactive and RE007 growth inh inactive.
For COC(=O)c1ccc(NC(=O)CSc2nccn2CCc2ccccc2)cc1 the results were Shiga inhibitor inactive, CHX counter 44, TbPYK inhibitor inactive, Giardia FBPA inh inactive, LmPK inh inactive and RE007 growth inh inactive.
COCC(=O)Nc1cc(C(=O)NCCc2ccccc2)ccc1Cl was read as Shiga inhibitor 74, CHX counter 86, TbPYK inhibitor inactive, Giardia FBPA inh inactive, LmPK inh inactive and RE007 growth inh inactive.
`Cc1cc(C)cc(N=c2c([N+](=O)[O-])nn(-c3ccc4c(c3)OCCO4)n2O)c1` gave Shiga inhibitor inactive, CHX counter 17, TbPYK inhibitor inactive, Giardia FBPA inh inactive, LmPK inh inactive and RE007 growth inh inactive.
COc1ccc(Cn2c(C(=O)O)c(CNCc3ccco3)c3ccc(OC)cc32)cc1 was read as TbPYK inhibitor inactive.
Screening Cc1ccn(CCC(=O)O)n1 returned Shiga inhibitor inactive, CHX counter inactive, TbPYK inhibitor inactive, Giardia FBPA inh inactive, LmPK inh inactive and RE007 growth inh inactive.
O=C(NNC(=S)Nc1ccc(Br)cc1)c1cccnc1 was read as Shiga inhibitor inactive, CHX counter 18.1, TbPYK inhibitor inactive, Giardia FBPA inh inactive, LmPK inh inactive and RE007 growth inh inactive.
Screening CC(C)Oc1ccc(C(=O)N2CCC(c3nc4ccccc4o3)CC2)cc1 returned TbPYK inhibitor inactive.
Screening O=C(N/N=C/c1ccccc1F)c1cccc2ccccc12 returned Shiga inhibitor 40, CHX counter inactive, TbPYK inhibitor inactive, Giardia FBPA inh inactive, LmPK inh inactive and RE007 growth inh inactive.
For Cc1ccc(-c2noc(CNC(=O)c3ccc(Br)o3)n2)cc1 the results were TbPYK inhibitor inactive.
O=C(O)c1cc2c(o1)CCC/C2=N\O was read as Shiga inhibitor inactive, CHX counter inactive, TbPYK inhibitor inactive, Giardia FBPA inh inactive, LmPK inh inactive and RE007 growth inh inactive.
CCOc1cc(/C=N\Nc2nc(-c3ccc(C)cc3)c(NC(C)=O)s2)ccc1O was read as Shiga inhibitor inactive, CHX counter inactive, TbPYK inhibitor inactive, Giardia FBPA inh inactive, LmPK inh inactive and RE007 growth inh inactive.
Screening COC(=O)c1ccc(-c2ccc(/C=N/N3C(=O)C4C5C=CC(C6CC56)C4C3=O)o2)cc1 (configuration not stated) returned Shiga inhibitor 132, CHX counter 75, TbPYK inhibitor inactive, Giardia FBPA inh inactive, LmPK inh inactive and RE007 growth inh inactive.
